# The list is not random: actives were taken first. Their share in the collection is about 6%.
# D1 antag: human D1 dopamine receptor antagonism. P21728. HEK293 TREx D1 cells, calcium flux, dopamine EC80; hits give low values. activity change, negative = inhibition, % at 10 µM. hit rate 3.2% among 360,000; in the data active means activity change below about -30%; further: on the % scale 0 is the no-effect control and ±100 the full control effect
# Target sequence (P21728 whole entry, looked up): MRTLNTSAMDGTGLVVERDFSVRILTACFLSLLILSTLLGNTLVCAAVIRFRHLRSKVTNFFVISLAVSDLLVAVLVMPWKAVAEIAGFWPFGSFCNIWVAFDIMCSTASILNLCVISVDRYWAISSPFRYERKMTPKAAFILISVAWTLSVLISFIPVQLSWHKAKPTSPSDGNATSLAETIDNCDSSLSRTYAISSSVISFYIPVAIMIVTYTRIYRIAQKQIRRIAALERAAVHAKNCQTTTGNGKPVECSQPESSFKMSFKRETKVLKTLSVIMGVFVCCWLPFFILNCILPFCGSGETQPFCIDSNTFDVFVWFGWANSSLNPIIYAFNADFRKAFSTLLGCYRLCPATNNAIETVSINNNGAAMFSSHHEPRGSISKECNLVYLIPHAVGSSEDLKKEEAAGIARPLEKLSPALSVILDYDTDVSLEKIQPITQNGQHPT
#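 After overnight tetracycline induction at 30 C, force-coupled D1 HEK293 cells took up a no-wash calcium dye at room temperature. Compounds were added and monitored 180 s, and the response to EC80 dopamine was then recorded.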
# DRD3 antagonist: D3 dopamine receptor (human) antagonism; P35462; D3R cells, DiscoveRx beta-arrestin luminescence, antagonist mode; hits give low values; max response, negative = inhibition, %; hit rate 2.5% among 360,000; AID 652054; in the data active means max response below about -50%; inconclusive means no clear call, values can overlap the other calls; further: on the % scale 0 is the no-effect control and ±100 the full control effect
#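 Cells plated overnight at 1500 cells/well, then exposed to library compounds with dopamine controls for 90 minutes at 37 degrees C. DiscoveRx reagent added for 30–60 minutes at room temperature; luminescence read, quantitative HTS format.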
# D1 potentiator: enhances dopamine response at the human D1 receptor. P21728. HEK293 TREx D1 cells, calcium flux, dopamine EC20 potentiation. potentiation, % at 10 µM. hit rate 0.036% among 360,000; in the data active means potentiation above about 30%; further: 0% is about no effect
# DRD3 agonist: agonists of human D3 dopamine receptor. max activation, %. P35462. hit rate 0.58% among 410,000. D3R DiscoveRx beta-arrestin cells, luminescence, 90 min; in the data active means max activation above about 30%; further: 0% is about no effect
#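 Agonist-mode cell screen: cells plated at 1500/well and incubated overnight at 37 °C, then exposed to library compounds for 90 min at 37 °C. Detection reagent was added for 30–60 min at room temperature, and luminescence was read.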
# D1 agonist: human D1 receptor agonism | P21728 | HEK293 T-REx D1 cells, calcium flux, agonist mode | activation, % at 2 µM | hit rate 1% among 360,000; in the data active means activation above about 30%; further: 0% is about no effect
#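 Inducible HEK293 T-REx D1 cells, force-coupled to calcium signalling, were plated at 4000 cells/well with tetracycline and held overnight at 30 C. After no-wash calcium dye loading, compound-evoked calcium rise over 180 s flagged agonists.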
# * hit, by the source's call; ? = inconclusive; · = no result given; ! = not active in a repeat.
SMILES,D1 antag,DRD3 antagonist,D1 potentiator,DRD3 agonist,D1 agonist
Cc1cc(N2CCN(S(=O)(=O)c3ccc4c(c3)OCCO4)CC2)n2ncnc2n1,-46.3*,-11.7,-4.2,10.0,10.1
CC(=O)c1nc(N2C(=O)CC(Cc3cccc(C)c3)C2=O)sc1C (centres undefined),-53.2*,-55.4*,-5.2,8.1,4.0
COc1ccc(-c2cc(C)no2)cc1S(=O)(=O)N(C)c1ccc(C)cc1,-13.8,8.6,-8.3,-4.4,5.4
O=C(Cn1cc(SCc2ccc(F)cc2)c2ccccc21)N1CCCCCC1,-25.4,·,-3.7,-15.4,4.8
CC(=O)Oc1c(/C=C(\C#N)C(N)=O)[nH]c2ccccc12,-14.3,?,0.1,-0.9,52.8*
COc1ccc(CNC(=O)CN(c2ccccc2)S(=O)(=O)N(C)C)cc1,-32.2*!,-4.7,-3.7,0.5,1.1
COc1ccccc1Cn1ccn(Cc2c(F)cccc2Cl)c(=O)c1=O,5.0,·,-1.1,0.6,1.5
CC1CN(C(=O)C(C)N2CCN(c3cccc(Cl)c3)CC2)CC(C)O1 (centres undefined),1.3,14.6,-14.3,-1.2,1.7
COC(=O)CSc1nc(NCc2ccccc2)nc(N(C)C)n1,-40.1*,0.0,-6.9,12.1,7.8
C#CCN(C[C@H]1[C@H](OC(=O)Nc2c(C)noc2C)[C@H](OC(=O)Nc2c(C)noc2C)C[C@H]2C(=O)N(c3ccccc3)C(=O)[C@@H]12)S(=O)(=O)c1ccc(C)cc1,·,-23.0,·,-6.8,·
CC1CCN(CC(O)COC2CCC(C(C)(C)C)CC2)CC1 (centres undefined),3.1,-55.6*,2.3,-16.0,24.4
COc1ccc(CN(C(=O)Cn2nnc(-c3ccc(C)o3)n2)C(C(=O)NCC2CCCO2)c2ccco2)cc1 (centres undefined),-41.6*,1.2,-5.8,1.9,-0.2
O=C(NCCc1ccc2c(c1)OCCO2)c1cccc(S(=O)(=O)N2CCCC2)c1,6.0,6.5,-0.7,-0.3,-0.2
CCc1nc(SCc2ccc(F)cc2)n[nH]1,-5.8,-15.3,-0.6,6.9,0.8
CC(C)Cn1c(Cc2ccccc2)n[nH]c1=S,-35.2*,7.0,-2.2,-9.7,32.7*
CCN1CCN(c2ccc(S(=O)(=O)N3CCCCC3)cc2NC(=O)COc2ccc(Cl)cc2)CC1,-43.0*,-29.7,-5.3,-21.3,0.3
Cn1cnc(S(=O)(=O)N2CCCCC2c2cc(C(=O)Nc3cccc(C#N)c3)no2)c1 (centres undefined),·,-80.0*,·,-22.1,·
Cc1ccc(S(=O)(=O)Nc2ccc(S(=O)(=O)NCC3CCCO3)cc2)cc1 (centres undefined),-19.5,-13.6,-5.2,1.6,6.3
O=C(Cn1cc(S(=O)(=O)N2CCCC2)c(S(=O)(=O)N2CCCC2)c1)Nc1ccccc1,0.5,·,-3.1,0.5,0.1
CCOC(=O)c1ccccc1NC(=O)Cc1ccc(OC)c(S(=O)(=O)N2CCOCC2)c1,·,-2.7,·,2.7,·
COc1cccc(-c2csc(N3CCN(C(=S)Nc4ccccc4C)CC3)n2)c1,-32.8*,-0.5,-2.6,-3.0,1.0
CCn1cc(CN2CCc3c([nH]c4ccccc34)C2c2cccc(OC)c2)c(C)n1 (centres undefined),-35.0*,-5.5,-3.3,-4.9,24.5
Fc1ccc(C2=CC(c3ccc(Br)o3)n3ncnc3N2)cc1 (centres undefined),-21.6,11.4,2.2,5.1,7.4
COc1cccc(CNc2ncnc3onc(C)c23)c1,-7.8,·,-1.4,-3.7,25.0
COc1ccc(CC(=O)OCC(=O)Nc2ncc(Cl)c(C)c2Cl)cc1,-0.3,0.0,1.9,-0.6,-0.4
SMILES,D1 antag,DRD3 antagonist,D1 potentiator,DRD3 agonist,D1 agonist
Clc1ccc(OCCCNCc2ccccc2)c(Br)c1,-3.9,-78.6*,-7.8,-21.1,92.8*
Cc1cc(-c2onc(C)c2C(=O)N/N=C/c2ccccc2)no1,6.1,7.0,0.2,-1.0,0.4
Cc1[nH]nc(Nc2ccccc2)c1[N+](=O)[O-],-22.2,-22.9,3.4,-1.4,2.0
Cc1ccc(OCc2nc(-c3ccc(C(=O)N4CCN(c5ccccc5)CC4)cc3)oc2C)cc1,3.0,·,-0.3,0.7,2.3
CCN1CCN(c2ccc(S(=O)(=O)N3CCCCC3)cc2NC(=O)COc2cc(C)ccc2Cl)CC1,7.7,-7.3,2.2,-2.4,11.3
Cc1ccc(C)c(CN2CCC(n3nccc3NC(=O)CCCc3ccccc3)CC2)c1,7.8,-64.6*,0.5,-18.4,17.9
O=C(NC(=S)Nc1ccc(F)c(Cl)c1)C1CC1,13.6,-7.8,1.8,10.1,6.4
N#C/C(=C/c1ccc(N2CCCCC2)o1)c1cccc(F)c1,1.5,-69.4*,-4.5,-55.2,7.2
COc1cccc(OCC(O)CN2CCN(c3ccccn3)CC2)c1 (centres undefined),15.6,?,-0.9,34.7*,1.1
CCCCc1ccc(S(=O)(=O)NCCc2ccncc2)cc1,-44.7*,0.0,-5.2,-4.7,8.9
CCC(C(=O)Nc1cccc(C#N)c1)n1c(=O)c(-c2ccccc2NC(C)=O)nc2ccccc21 (centres undefined),12.2,·,-0.9,-12.9,2.1
Cc1cc2c(s1)c1cnn(Cc3ccc(Br)cc3)c(=O)c1n2C,4.8,·,3.4,·,1.0
CC(=NCCc1ccccc1)C1=C(O)CSC1=O,-46.0*,-23.1,-4.3,0.3,2.0
COc1ccc(-c2nnc(Nc3nc4c(OC)cccc4s3)o2)c(OC)c1,1.5,-68.0*,-0.1,-3.6,-2.3
O=C1c2ccccc2C(=O)N1Cc1cnc(N2CCN(c3ccccc3)CC2)s1,-4.1,-23.9,3.6,-21.5,4.3
Cc1cc(N2CCOCC2)n2ncc(-c3ccc(Cl)cc3)c2n1,-32.7*,-0.1,-5.1,5.8,1.5
CN(C/C=C/c1ccccc1[N+](=O)[O-])Cc1ccccc1,-12.9,-80.2*,12.6,-0.3,2.0
Cc1ccccc1NC(=O)c1snc2c(=O)[nH]cnc12,2.8,·,-3.6,·,3.9
CCOC(=O)N1CCc2c(sc3nc[nH]c(=O)c23)C1,-30.8*,-18.1,-1.6,10.8,2.4
COC/C=C/C1=CC2=CC(=O)C(C)(OC(=O)c3cnc4ccccc4n3)C(=O)C2=CN1Cc1ccccc1 (centres undefined),2.1,-64.7*,-2.5,-15.8,1.4
Cc1ccc(S(=O)(=O)c2c(Nc3cc(F)ccc3F)sc(C(=O)c3ccc(F)cc3)c2N)cc1,-69.0*,·,3.8,3.0,57.4*
O=C(COc1ccc(Cl)cc1Cl)N/N=C/CCc1ccccc1,27.2,-54.5*,-6.6,-2.2,5.7
Clc1ccc(Cl)c(OCCCCNCc2ccccc2)c1,-58.3*,-69.1*,-6.5,-13.3,80.7*
O=C(NCC(c1ccco1)N1CCCC1)c1cccc(S(=O)(=O)N2CCc3ccccc32)c1 (centres undefined),·,?,·,-2.4,·
CS(=O)(=O)c1ccc(C(=O)NCC2(N3CCOCC3)CCCCC2)cc1,·,3.6,·,-9.9,·
COCCOC(=O)C1=C(C)Nc2ncnn2C1c1ccccc1 (centres undefined),-10.7,13.5,-8.4,-0.5,3.1
